# From PubChem BioAssay (NCATS)
# Where “and” joins values, the source holds several entries; their conditions need not be identical. Equal entries are not always repeated. Records with an inconclusive call do not appear. A call without a number means that no potency is given here. Calls of active or inactive are those of the source. Unless noted, the call rests on the fitted dose curve.
# Key:
# [1] = Cell Viability - NIH 3T3 (AID 541; active means well fitted curve in the direction sought with a large enough effect; an effect the other way counts as inactive or inconclusive;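 further: cells exposed to compound for 40 hours; nearly all actives have a fitted effect of over 25% in size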); settings: NIH 3T3 cell viability, qHTS; activity change, negative = cytotoxicity: at 92.2 µM (top of the series)
# Summary of the method: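 AC50 values reflect concentration-dependent loss of intracellular ATP in NIH 3T3 cells after 40 hr treatment in complete culture medium, quantified by luciferase-based luminescence.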
# [2] = Cell Viability - SH-SY5Y (AID 544; active means well fitted curve in the direction sought with a large enough effect; an effect the other way counts as inactive or inconclusive;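 further: cells exposed to compound for 40 hours; nearly all actives have a fitted effect of over 55% in size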; further: potency means the concentration at half of the fitted maximal effect); settings: SH-SY5Y neuroblastoma cell viability; viability change, negative = cytotoxic: at 92.2 µM (top of the series)
# Summary of the method: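 Cytotoxicity is scored as a concentration-dependent fall in intracellular ATP in human SH-SY5Y cells treated 40 hr in complete culture medium. Potency is expressed as AC50 from a Hill equation fit.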
# [3] = Cellular Toxicity (caspase-3) Jurkat (AID 655; active means well fitted curve in the direction sought with a large enough effect; an effect the other way counts as inactive or inconclusive;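 further: cells exposed to compound for 16 h at 37 °C before reading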); settings: Jurkat caspase-3 activation, luminescence; caspase-3 activation: at 92.2 µM (top of the series), DMSO = 0%, tamoxifen = 100%
# Summary of the method: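 Jurkat cells (5000/well) in complete medium exposed 16 h at 37 C; caspase-3/7 activity read by Caspase-Glo luminescence after 20 min at room temperature. Normalized to DMSO and 100 uM tamoxifen; AC50 from Hill fits.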
# [4] = Cell Viability - LYMP2-005 (AID 967; active means well fitted curve in the direction sought with a large enough effect; an effect the other way counts as inactive or inconclusive; further: potency means the concentration at half of the fitted maximal effect)
# Summary of the method: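 Human lymphoblastoid LYMP2-005 cells, 2,500 per well in complete medium, rested 5 h at 37C then compound-treated 24 h at 37C. Intracellular ATP read by CellTiter-Glo luminescence after 30 min at room temperature; AC50 from Hill-equation fits of concentration-response data.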
# [5] = biological target: Estrogen receptor (Homo sapiens) (UniProt P03372); test: qHTS assay for small molecule antagonists of estrogen receptor alpha signaling (AID 588513; active means well fitted curve in the direction sought with a large enough effect in the signal ratio, with a control signal flat, not every such curve was filed as active; the % refers to the signal ratio)
# Summary of the method: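 ER-alpha-UAS-bla GripTite HEK 293 cells in 2% charcoal/dextran-treated FBS medium; compounds titrated (1:2, duplicate), then stimulated with 0.5 nM 17-beta-estradiol for 18 h at 37C. CCF4 beta-lactamase fluorescence; Hill-fit IC50 and efficacy.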
# [6] = biological target: Glucocorticoid receptor (Homo sapiens) (UniProt P04150); test: qHTS assay for small molecule agonists of glucocorticoid receptor signaling (AID 588532; active means well fitted curve in the direction sought with a large enough effect in the signal ratio, with a control signal flat; the % refers to the signal ratio); settings: HeLa MMTV-bla, beta-lactamase ratio, agonist, 18 h; stronger effect = higher value; percent of dexamethasone control, DMSO zero
# Summary of the method: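 Cells were plated and rested 3-5 h at 37 C, compounds were added in titration and incubated 18 h, then CCF4 substrate was loaded for 2 h at RT before reading blue/green fluorescence. EC50 came from Hill-equation fitting.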
# [7] = biological target: Glucocorticoid receptor (Homo sapiens) (UniProt P04150); test: qHTS assay for small molecule antagonists of glucocorticoid receptor signaling (AID 588533; active means well fitted inhibition curve with a large enough effect in the signal ratio, with a control signal flat, not every such curve was filed as active; the % refers to the signal ratio;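 further: cells stimulated with 2 nM dexamethasone as agonist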)
# Summary of the method: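 Antagonist-mode qHTS: compound titrations added to GRE-bla HeLa cells, then dexamethasone 2 nM final; 18 h, 37 C. CCF4 FRET fluorescence normalized to dexamethasone and DMSO; IC50 from Hill fit.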
# [8] = biological target: Peroxisome proliferator-activated receptor delta (Homo sapiens) (UniProt Q03181); test: qHTS assay for small molecule agonists of peroxisome proliferator-activated receptor delta signaling (AID 588534)
# Summary of the method: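 Reporter cells were plated and held 5 hrs at 37 C before compounds were added. After 18 hrs at 37 C, CCF4 dye was loaded for 2 hrs at RT and fluorescence measured.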
# [9] = biological target: Retinoic acid receptor RXR-alpha (Homo sapiens) (UniProt P19793); test: qHTS assay for small molecule agonists of retinoid X receptor alpha signaling (AID 588544)
# [10] = qHTS assay for small molecule agonists of the antioxidant response element (ARE) signaling pathway (AID 651741; active means well fitted activation curve with a large enough effect in the signal ratio; the % refers to the signal ratio; further: potency means the concentration at half of the fitted maximal effect)
# Summary of the method: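 HepG2 ARE-bla cells plated at 2,000 cells/well and incubated 5 h at 37 C/5% CO2 received 23 nL compound in DMSO. After 16 h at 37 C, LiveBLAzer B/G FRET substrate was applied for 2 h at room temperature and fluorescence read.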
# [11] = qHTS assay for small molecule activators of the p53 signaling pathway (AID 651743; active means well fitted activation curve with a large enough effect in the signal ratio, not every such curve was filed as active; the % refers to the signal ratio); settings: HCT-116 p53RE-bla, beta-lactamase FRET ratio, 16 h; activation: stronger effect = higher value
# Summary of the method: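 HCT-116 p53RE-bla, 4,000 cells/well; 5 h settle; cpd/DMSO 16 h, 37 C; LiveBLAzer B/G 2 h RT; fluorescence intensity.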
# [12] = qHTS assay for small molecule disruptors of the mitochondrial membrane potential - 5 hr assay (AID 651755); further: nearly all actives have a fitted effect of over 40% in size; further: potency means the concentration at half of the fitted maximal effect
# Summary of the method: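 HepG2 cells (2,000/well), attached overnight, exposed to compound 5 hr at 37C, then Mito-MPS dye 30 min. Fluorescence read for monomers (490/535 nm) and aggregates (540/590 nm).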
# [13] = biological target: Peroxisome proliferator-activated receptor gamma (Homo sapiens) (UniProt P37231); test: qHTS assay for small molecule antagonists of peroxisome proliferator-activated receptor gamma signaling (AID 588537; active means well fitted inhibition curve with a large enough effect in the signal ratio, with a control signal flat, not every such curve was filed as active; the % refers to the signal ratio;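 further: reporter cells co-stimulated with 50 nM rosiglitazone agonist during compound treatment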)
# Summary of the method: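 Step one: plate 3000 HEK293 UAS-bla cells per well in medium with 1% stripped serum and hold 6-6.5 h at 37 C. Step two: add compound and 50 nM agonist for 16 h. Step three: CCF4 loading, fluorescence read.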
# [14] = qHTS assay for small molecule disruptors of the mitochondrial membrane potential - 1 hr assay (AID 651754); further: nearly all actives have a fitted effect of over 35% in size; further: potency means the concentration at half of the fitted maximal effect
# Summary of the method: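 Steps: seed HepG2 cells and let attach overnight; pin-transfer compound or vehicle; incubate 1 hr at 37C; add Mito-MPS dye for 30 min; read two-channel fluorescence for monomer and aggregate forms.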
# [15] = qHTS assay for small molecule activators of the nuclear factor-kappa B (NF-kB) signaling pathway (AID 651749; active means well fitted activation curve with a large enough effect in the signal ratio; the % refers to the signal ratio); settings: NF-kB-bla ME-180 cells, beta-lactamase FRET ratio, 16 h; stronger effect = higher value
# Summary of the method: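 Incubation lasted 16 hr at 37C in 5% CO2 after 23 nL compound addition to ME-180 NF-kB-bla cells. Activation appears as beta-lactamase-mediated FRET loss.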
# [16] = Cell Viability - BJ (AID 421); settings: BJ fibroblast viability, qHTS;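 further: potency means the concentration at half of the fitted maximal effect; cells exposed to compound for 40 hours at 37 °C before readout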
# Summary of the method: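 Cytotoxicity in human BJ foreskin fibroblasts is scored as loss of cellular ATP after a 40-hour exposure, measured by luciferase luminescence. Controls are DMSO and 100 uM tamoxifen.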
# [17] = qHTS assay for small molecule antagonists of peroxisome proliferator-activated receptor delta signaling (AID 588535; active means well fitted inhibition curve with a large enough effect in the signal ratio, with a control signal flat, not every such curve was filed as active; the % refers to the signal ratio;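 on max response: cells co-treated with a PPAR-delta agonist as stimulator during compound exposure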); settings: HEK293T PPARd-UAS-bla, beta-lactamase FRET ratio, 18 h; 460 nm channel
# Summary of the method: (§1)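 Cells were seeded at 4000 per well in assay medium containing 2% charcoal/dextran FBS and held 5 hrs at 37 C. Compounds were then added for 18 hrs. CCF4 substrate was applied for 2 hrs at room temperature before fluorescence reading.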
# [18] = biological target: Peroxisome proliferator-activated receptor delta (Homo sapiens) (UniProt Q03181); test: as above
# Summary of the method: as §1
# [19] = biological target: Estrogen receptor (Homo sapiens) (UniProt P03372); test: qHTS assay for small molecule agonists of estrogen receptor alpha signaling (AID 588514); further: nearly all actives have a fitted effect of over 70% in size
# Summary of the method: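 Reporter-gene assay. […] controls beta-lactamase in HEK 293 GripTite cells; after 18 hrs with compound, CCF4 substrate is added for 2 hrs and fluorescence is read.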
# [20] = biological target: Bile acid receptor (Homo sapiens) (UniProt Q96RI1); test: qHTS assay for small molecule antagonists of farnesoid X receptor signaling (AID 588526)
# Summary of the method: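 Antagonist mode: titrated compounds tested against chenodeoxycholic acid stimulation (normalized to 50 uM CDCA and DMSO) in GeneBLAzer HEK293T cells for 16 h. Beta-lactamase read by CCF4 fluorescence; IC50 from Hill fits.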
# Chain of Retinoic acid receptor RXR-alpha (Homo sapiens) (P19793 whole entry, looked up): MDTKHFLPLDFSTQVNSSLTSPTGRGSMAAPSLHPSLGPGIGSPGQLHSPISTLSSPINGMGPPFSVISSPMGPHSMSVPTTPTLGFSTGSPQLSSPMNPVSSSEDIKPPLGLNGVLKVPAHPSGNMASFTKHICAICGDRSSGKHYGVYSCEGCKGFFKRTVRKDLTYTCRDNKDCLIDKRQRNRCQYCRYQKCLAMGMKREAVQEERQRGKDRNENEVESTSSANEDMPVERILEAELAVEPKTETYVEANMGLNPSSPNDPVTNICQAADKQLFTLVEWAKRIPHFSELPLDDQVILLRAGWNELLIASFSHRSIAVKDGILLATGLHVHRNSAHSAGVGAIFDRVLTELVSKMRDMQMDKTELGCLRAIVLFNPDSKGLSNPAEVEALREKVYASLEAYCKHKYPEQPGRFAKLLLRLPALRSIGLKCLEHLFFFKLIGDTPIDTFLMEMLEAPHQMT
# Chain of Glucocorticoid receptor (Homo sapiens) (P04150 whole entry, looked up): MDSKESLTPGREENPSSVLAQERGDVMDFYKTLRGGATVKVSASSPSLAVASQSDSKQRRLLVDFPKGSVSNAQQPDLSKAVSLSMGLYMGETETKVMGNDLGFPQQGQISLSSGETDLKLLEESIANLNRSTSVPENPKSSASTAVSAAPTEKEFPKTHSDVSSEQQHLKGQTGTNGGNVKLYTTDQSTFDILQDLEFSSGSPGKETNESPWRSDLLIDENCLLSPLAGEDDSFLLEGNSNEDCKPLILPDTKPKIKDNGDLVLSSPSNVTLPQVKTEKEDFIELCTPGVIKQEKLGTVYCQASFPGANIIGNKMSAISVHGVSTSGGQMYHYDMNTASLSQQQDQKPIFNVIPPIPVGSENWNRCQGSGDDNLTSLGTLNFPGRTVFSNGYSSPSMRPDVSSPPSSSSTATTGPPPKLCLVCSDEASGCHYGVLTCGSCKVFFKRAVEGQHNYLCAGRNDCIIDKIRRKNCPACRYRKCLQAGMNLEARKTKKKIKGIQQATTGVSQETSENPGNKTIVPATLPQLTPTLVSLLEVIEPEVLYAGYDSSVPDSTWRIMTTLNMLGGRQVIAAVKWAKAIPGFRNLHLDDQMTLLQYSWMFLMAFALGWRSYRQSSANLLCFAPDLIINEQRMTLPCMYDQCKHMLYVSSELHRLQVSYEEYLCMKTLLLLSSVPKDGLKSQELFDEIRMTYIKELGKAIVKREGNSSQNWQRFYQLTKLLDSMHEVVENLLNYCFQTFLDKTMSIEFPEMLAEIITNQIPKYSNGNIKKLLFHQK
# Chain of Peroxisome proliferator-activated receptor gamma (Homo sapiens) (P37231 whole entry, looked up): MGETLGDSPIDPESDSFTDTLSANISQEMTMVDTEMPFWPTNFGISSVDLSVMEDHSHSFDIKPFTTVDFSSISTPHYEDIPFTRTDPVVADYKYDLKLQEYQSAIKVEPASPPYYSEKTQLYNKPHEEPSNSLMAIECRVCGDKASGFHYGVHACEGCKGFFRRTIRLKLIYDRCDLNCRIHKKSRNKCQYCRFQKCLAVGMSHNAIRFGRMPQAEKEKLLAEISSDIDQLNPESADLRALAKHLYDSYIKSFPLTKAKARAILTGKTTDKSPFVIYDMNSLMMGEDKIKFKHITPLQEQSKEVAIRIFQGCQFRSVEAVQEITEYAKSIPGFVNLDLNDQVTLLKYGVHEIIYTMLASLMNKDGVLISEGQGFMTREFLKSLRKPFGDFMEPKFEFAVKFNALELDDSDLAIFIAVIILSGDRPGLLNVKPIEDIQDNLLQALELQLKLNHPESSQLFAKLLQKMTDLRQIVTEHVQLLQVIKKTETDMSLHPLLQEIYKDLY
# Chain of Peroxisome proliferator-activated receptor delta (Homo sapiens) (Q03181 whole entry, looked up): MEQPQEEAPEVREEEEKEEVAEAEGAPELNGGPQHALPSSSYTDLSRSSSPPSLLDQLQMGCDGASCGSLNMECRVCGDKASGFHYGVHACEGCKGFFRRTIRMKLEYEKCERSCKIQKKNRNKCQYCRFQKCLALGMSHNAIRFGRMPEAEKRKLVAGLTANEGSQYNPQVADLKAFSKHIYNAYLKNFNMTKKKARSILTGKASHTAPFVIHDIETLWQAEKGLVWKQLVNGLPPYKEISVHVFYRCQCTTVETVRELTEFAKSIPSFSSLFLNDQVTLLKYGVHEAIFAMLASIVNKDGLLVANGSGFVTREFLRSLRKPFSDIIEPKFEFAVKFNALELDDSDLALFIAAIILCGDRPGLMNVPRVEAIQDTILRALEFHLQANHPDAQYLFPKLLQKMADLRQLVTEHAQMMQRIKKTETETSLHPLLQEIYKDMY
# Chain of Estrogen receptor (Homo sapiens) (P03372 whole entry, looked up): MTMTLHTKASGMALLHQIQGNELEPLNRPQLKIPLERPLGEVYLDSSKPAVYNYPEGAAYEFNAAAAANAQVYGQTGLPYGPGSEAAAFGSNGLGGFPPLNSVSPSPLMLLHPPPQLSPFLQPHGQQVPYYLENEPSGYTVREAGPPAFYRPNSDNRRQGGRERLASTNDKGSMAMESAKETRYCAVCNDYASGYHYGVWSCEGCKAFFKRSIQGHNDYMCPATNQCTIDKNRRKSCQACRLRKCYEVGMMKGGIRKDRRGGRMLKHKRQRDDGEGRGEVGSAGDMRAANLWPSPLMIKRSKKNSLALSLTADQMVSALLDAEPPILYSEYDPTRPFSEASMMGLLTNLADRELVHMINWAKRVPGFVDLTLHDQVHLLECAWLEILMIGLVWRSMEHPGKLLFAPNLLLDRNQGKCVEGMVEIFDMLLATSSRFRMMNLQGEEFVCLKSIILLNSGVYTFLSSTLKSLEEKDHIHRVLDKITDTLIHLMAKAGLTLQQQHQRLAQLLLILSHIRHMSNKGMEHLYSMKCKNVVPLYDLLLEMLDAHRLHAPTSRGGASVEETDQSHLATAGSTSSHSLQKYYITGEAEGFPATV
# Chain of Bile acid receptor (Homo sapiens) (Q96RI1 whole entry, looked up): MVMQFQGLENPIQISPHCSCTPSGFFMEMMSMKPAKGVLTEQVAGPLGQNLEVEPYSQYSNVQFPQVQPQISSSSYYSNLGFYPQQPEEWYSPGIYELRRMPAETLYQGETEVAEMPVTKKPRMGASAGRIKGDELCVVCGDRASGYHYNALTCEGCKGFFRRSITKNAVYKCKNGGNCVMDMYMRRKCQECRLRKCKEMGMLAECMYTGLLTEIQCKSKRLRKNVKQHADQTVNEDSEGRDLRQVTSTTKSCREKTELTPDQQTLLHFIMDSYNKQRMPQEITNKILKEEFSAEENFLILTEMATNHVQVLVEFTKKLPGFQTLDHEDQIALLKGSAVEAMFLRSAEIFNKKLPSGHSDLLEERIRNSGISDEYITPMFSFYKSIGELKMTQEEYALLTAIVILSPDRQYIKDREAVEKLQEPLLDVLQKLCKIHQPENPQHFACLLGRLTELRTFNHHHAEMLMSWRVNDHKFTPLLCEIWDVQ
smiles,measurement,setting,value
CC(Cl)CCl (stereo not drawn),Potency,[1],inactive
same,Potency,[2],inactive
same,caspase-3 activation,[3],0.191% (inactive)
same,Potency,[4],inactive
same,Potency,[5],inactive
same,activation,[6],4.13% (inactive)
same,outcome,[7],inactive
same,outcome,[8],inactive
same,outcome,[9],inactive
same,Potency,[10],inactive
same,activation,[11],0.619% (inactive)
same,Potency,[12],inactive
S=c1[nH]c2ccccc2[nH]1,caspase-3 activation,[3],-0.402% (inactive)
same,activation,[6],-3.9% (inactive)
same,outcome,[7],inactive
same,Potency,[13],inactive
same,outcome,[9],inactive
same,Potency,[14],inactive
same,Potency,[12],inactive
O=[N+]([O-])c1cccc(CCl)c1,"activity change, negative = cytotoxicity",[1],-132% (active)
same,activation,[6],5.78% (inactive)
same,outcome,[7],inactive
same,Potency,[10],42.2 µM (active)
same,activation,[15],1.19% (inactive)
same,Potency,[14],inactive
same,Potency,[12],inactive
Nc1ccc(-c2ccc(N)c(Cl)c2)cc1Cl,Potency,[2],12.6 µM (active)
same,Potency,[4],inactive
same,activation,[6],-5.3% (inactive) and -4.62% (inactive)
same,Potency,[13],inactive
same,Potency,[10],5.31 µM (active) and 12.2 µM (active)
same,Potency,[12],37.6 µM (active)
COC(C)(C)C,Potency,[16],> 92 µM (inactive)
same,Potency,[1],inactive
same,Potency,[4],inactive
same,max response,[17],-16.9%
same,outcome,[18],inactive
same,outcome,[9],inactive
same,Potency,[10],inactive
same,activation,[11],-2.31% (inactive)
same,activation,[15],1.85% (inactive)
same,Potency,[14],inactive
same,Potency,[12],inactive
OCC(Cl)CCl (stereo not drawn),Potency,[1],inactive
same,Potency,[2],inactive
same,Potency,[4],inactive
same,Potency,[5],inactive
same,Potency,[19],inactive
same,activation,[6],11.4% (inactive)
same,outcome,[7],inactive
same,outcome,[8],inactive
same,max response,[17],-16%
same,Potency,[13],inactive
same,outcome,[9],inactive
same,activation,[11],-0.732% (inactive)
same,activation,[15],0.192% (inactive)
same,Potency,[12],inactive
Nc1ccc(Oc2ccc(N)cc2)cc1,Potency,[2],inactive
same,caspase-3 activation,[3],3.63% (inactive)
same,activation,[6],-1.85% (inactive) and -6.36% (inactive)
same,outcome,[7],inactive
same,outcome,[8],inactive
same,max response,[17],31.7%
same,outcome,[9],inactive
same,Potency,[10],inactive
same,activation,[11],-4.54% (inactive) and -10.7% (inactive)
same,activation,[15],0.532% (inactive) and -1.89% (inactive)
same,Potency,[14],inactive
same,Potency,[12],inactive
Oc1ccc(Cl)c(Cl)c1,Potency,[2],inactive
same,caspase-3 activation,[3],-1.55% (inactive)
same,Potency,[4],inactive
same,Potency,[5],inactive
same,outcome,[8],inactive
same,max response,[17],-12.5%
same,outcome,[18],inactive
same,Potency,[13],inactive
same,outcome,[9],inactive
same,activation,[11],2.18% (inactive)
same,Potency,[14],33.5 µM (active)
same,Potency,[12],42.2 µM (active)
N#C/C=C/C#N,"activity change, negative = cytotoxicity",[1],-156% (active)
same,Potency,[2],15.8 µM (active)
same,Potency,[4],25.1 µM (active)
same,Potency,[5],inactive
same,outcome,[7],inactive
same,outcome,[8],inactive
same,Potency,[10],37.6 µM (active)
same,Potency,[14],inactive
same,Potency,[12],inactive
N#CCc1ccccc1,Potency,[1],inactive
same,Potency,[2],inactive
same,caspase-3 activation,[3],-0.89% (inactive)
same,Potency,[4],inactive
same,Potency,[5],inactive
same,outcome,[8],inactive
same,max response,[17],-33.3%
same,outcome,[18],inactive
same,Potency,[13],inactive
same,outcome,[9],inactive
same,activation,[11],-0.84% (inactive)
same,activation,[15],0.487% (inactive)
ClC(Cl)c1ccccc1,Potency,[2],inactive
same,caspase-3 activation,[3],2.34% (inactive)
same,Potency,[4],inactive
same,Potency,[5],inactive
same,Potency,[19],inactive
same,activation,[6],-0.105% (inactive)
same,outcome,[7],inactive
same,outcome,[8],inactive
same,max response,[17],17.7%
same,outcome,[18],inactive
same,outcome,[9],inactive
same,Potency,[10],inactive
same,activation,[15],-0.312% (inactive)
same,Potency,[14],inactive
same,Potency,[12],inactive
C=CCOCC1CO1 (stereo not drawn),Potency,[1],inactive
same,Potency,[2],inactive
same,Potency,[4],inactive
same,Potency,[5],inactive
same,Potency,[19],inactive
same,outcome,[20],inactive
same,activation,[6],4.14% (inactive)
same,outcome,[7],inactive
same,outcome,[9],inactive
same,Potency,[10],inactive
same,activation,[11],-3.48% (inactive)
